In PubChem BioAssay (EPA / NIEHS):
Results filed as inconclusive are left out. Active and inactive are the calls of the source. How the source made its calls, unless noted: active means hit-call score of the fitted dose curve at least 0.9, where 1 is the maximum; inactive means score below 0.9.

Legend:
[1] = biological target: Glucocorticoid receptor (Homo sapiens) (UniProt P04150); assay: ATG_GR_TRANS: Attagene TRANS-FACTORIAL HepG2 Assay for human Glucocorticoid Receptor (GR) (AID 2282978; active means hit-call score of the fitted dose curve at least 0.9, where 1 is the maximum;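 further: activators score as hits since higher reporter transcript over DMSO is fitted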); conditions: HepG2 Attagene TRANS GR reporter, mRNA transcription
In short: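 Fluorescent capillary-electrophoresis quantitation of reporter mRNA is the readout, taken 24 h after dosing human HepG2 cells carrying transiently transfected GAL4-UAS reporter units activated by chimeric NR-GAL4 fusions; activity scored as induction over DMSO.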

[2] = biological target: Bile acid receptor (Homo sapiens) (UniProt Q96RI1); assay: ATG_FXR_TRANS: Attagene TRANS-FACTORIAL HepG2 Assay for Farnesoid X Receptor (FXR) (AID 2282979; active means hit-call score of the fitted dose curve at least 0.9, where 1 is the maximum;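 further: hits raise reporter mRNA above DMSO so AC50 marks FXR activation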); conditions: HepG2 Attagene TRANS FXR-GAL4 reporter transcription
In short: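 Transient transfection of HepG2 with multiplexed GAL4-UAS reporter units; exogenous FXR-GAL4 chimera. Dose 24 h → TriZol RNA → oligo(dT) RT → PCR, 6-FAM primer extension, HpaI cut → CE. Gain vs DMSO.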

[3] = biological target: Oxysterols receptor LXR-alpha (Homo sapiens) (UniProt Q13133); assay: ATG_LXRa_TRANS: Attagene TRANS-FACTORIAL HepG2 Assay for human Liver X Receptor alpha (LXRa) (AID 2282980; active means hit-call score of the fitted dose curve at least 0.9, where 1 is the maximum); conditions: HepG2 Attagene TRANS reporter, LXRa transactivation
In short: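 Transfect HepG2 with GAL4-UAS multiplex reporter constructs (TRANS format, chimeric receptor-GAL4); treat 24 h; extract RNA, reverse-transcribe, PCR-amplify, FAM-label, HpaI-digest; resolve fragments by capillary electrophoresis. Upward response vs DMSO.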

[4] = ATG_M_32_TRANS: Attagene TRANS-FACTORIAL HepG2 Assay for M32 Transcription Factor (Internal Marker) (AID 2282984; active means hit-call score of the fitted dose curve at least 0.9, where 1 is the maximum); conditions: HepG2 Attagene TRANS M32 internal marker reporter
In short: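 Fluorescence-detected mRNA induction, HepG2 liver cells, 24 h after dosing. Multiple GAL4-UAS reporter units introduced by transient transfection; background-control endpoint analysed for gain of signal against DMSO.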

[5] = biological target: Transcriptional activator Myb (Homo sapiens) (UniProt P10242); assay: ATG_Myb_CIS: Attagene CIS-FACTORIAL HepG2 Assay for human Myeloblastosis (Myb) Proto-Oncogene Transcription Factor (AID 2282986); conditions: HepG2 Attagene CIS-FACTORIAL Myb reporter transcription; actives raise or lower the signal
In short: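 Reporter transcript levels, quantified by fluorescent RT-PCR and capillary electrophoresis, serve as the read-out. Transfected HepG2 cells carrying cis-promoter reporter units are dosed for 24 hours, and curves are fitted bidirectionally against DMSO controls.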

[6] = biological target: Nuclear respiratory factor 1 (Homo sapiens) (UniProt Q16656); assay: ATG_NRF1_CIS: Attagene CIS-FACTORIAL HepG2 Assay for human Nuclear Respiratory Factor 1 (NRF1) Orphan Gene (AID 2282987); conditions: HepG2 NRF1 cis-element reporter, Attagene multiplex; actives raise or lower the signal
In short: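 Multiplexed cis-reporter assay, HepG2 cells, 24 h treatment. Total RNA → oligo(dT) RT → PCR with reporter-specific primers → 6-FAM primer extension → HpaI cut → CE. Bidirectional fit vs DMSO.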

[7] = ATG_NFI_CIS: Attagene CIS-FACTORIAL HepG2 Assay for human Nuclear Factor I (NFI) (AID 2282989); conditions: HepG2 cis-regulatory reporter, NFI response element transcription; actives raise or lower the signal
In short: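 HepG2 cells transiently transfected with cis-element-driven multiplexed reporter transcription units, dosed for 24 h. Reporter mRNA quantified by RT-PCR, fluorescent labelling, HpaI digestion and capillary electrophoresis; bidirectional fit versus DMSO baseline.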

[8] = biological target: Myc proto-oncogene protein (Homo sapiens) (UniProt P01106); assay: ATG_Myc_CIS: Attagene CIS-FACTORIAL HepG2 Assay for human Myelocytomatosis (Myc) Proto-Oncogene Transcription Factor (AID 2282990); conditions: HepG2, Attagene cis-reporter transcription factor activity; actives raise or lower the signal
In short: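 Multiplexed cis-reporter transcription in HepG2 cells after 24 h chemical treatment. Reporter mRNA measured by RT-PCR and capillary electrophoresis fluorescence; activity fitted bidirectionally against DMSO control.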

[9] = ATG_Oct_MLP_CIS: Attagene CIS-FACTORIAL HepG2 Assay for human Octamer-Binding Transcription Factor (Oct) (AID 2282993); conditions: HepG2 Attagene cis-factorial Oct reporter, mRNA; actives raise or lower the signal
In short: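 HepG2 cells transiently transfected with cis-promoter-driven multiplexed reporter transcription units, dosed for 24 h. Reporter mRNA quantified by RT-PCR, fluorescent labelling, HpaI digestion and capillary electrophoresis; bidirectional fits versus DMSO baseline.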

[10] = biological target: Cellular tumor antigen p53 (Homo sapiens) (UniProt P04637); assay: ATG_p53_CIS: Attagene CIS-FACTORIAL HepG2 Assay for human p53 Transcription Factor (AID 2282994); conditions: HepG2 p53 cis-element reporter, Attagene mRNA; actives raise or lower the signal
In short: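 In HepG2 cells, reporter transcription units under cis-regulatory promoters were transiently introduced. Following 24 h treatment, RNA was processed to labelled, digested cDNA fragments read by capillary electrophoresis; fitting was bidirectional versus DMSO.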

[11] = biological target: Oxysterols receptor LXR-beta (Homo sapiens) (UniProt P55055); assay: ATG_LXRb_TRANS: Attagene TRANS-FACTORIAL HepG2 Assay for human Liver X Receptor beta (LXRb) (AID 2282981; active means hit-call score of the fitted dose curve at least 0.9, where 1 is the maximum); conditions: HepG2 Attagene TRANS GAL4-LXRb reporter, mRNA
In short: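 Liver-derived HepG2 cells transfected with Gal4-responsive reporters were dosed for 24 h. Activation was scored as rise in reporter mRNA, by RT-PCR and capillary electrophoresis, above DMSO baseline.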

[12] = ATG_M_06_TRANS: Attagene TRANS-FACTORIAL HepG2 Assay for M06 Transcription Factor (Internal Marker) (AID 2282983; active means hit-call score of the fitted dose curve at least 0.9, where 1 is the maximum); conditions: HepG2 Attagene TRANS M06 internal marker reporter
In short: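 Background control endpoint: reporter mRNA from transiently transfected HepG2 after 24 h dosing, detected by RT-PCR with capillary electrophoresis fluorescence. Analysed for gain versus DMSO.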

[13] = biological target: Nuclear receptor subfamily 4 group A member 2 (Homo sapiens) (UniProt P43354); assay: ATG_NURR1_TRANS: Attagene TRANS-FACTORIAL HepG2 Assay for human Nuclear Receptor Related Protein 1 (NURR1) (AID 2282985; active means hit-call score of the fitted dose curve at least 0.9, where 1 is the maximum); conditions: HepG2 Attagene TRANS reporter, mRNA readout
In short: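 Chimeric NR-Gal4 proteins were expressed in human HepG2 cells bearing GAL4-UAS reporter units, and induced reporter mRNA was quantified 24 h post-dosing by RT-PCR and capillary electrophoresis.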

[14] = ATG_NF_kB_CIS: Attagene CIS-FACTORIAL HepG2 Assay for human Nuclear Factor Kappa B (NF-kB) (AID 2282991); conditions: HepG2 Attagene cis-factorial NF-kB reporter mRNA; actives raise or lower the signal
In short: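 Transient MRTU transfection of human HepG2 liver cells → 24 h chemical exposure → total RNA, oligo(dT) RT → PCR, 6-FAM primer extension, HpaI digest 2 h 37 C → CE fragment analysis. Bidirectional fitting, DMSO negative control.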

[15] = ATG_NRF2_ARE_CIS: Attagene CIS-FACTORIAL HepG2 Assay for human Nuclear Factor Erythroid 2 Related Factor 2 (NFR2) response to Antioxidant Response Elements (ARE) (AID 2282992); conditions: HepG2 Attagene ARE/NRF2 reporter, transcription factor activity; actives raise or lower the signal
In short: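 Using transiently transfected HepG2 cells exposed for 24 h, reporter mRNA levels were determined by RT-PCR with fluorescent primer extension and capillary electrophoresis, analysed for gain or loss of signal against DMSO.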

[16] = biological target: Hepatocyte nuclear factor 4-alpha (Homo sapiens) (UniProt P41235); assay: ATG_HNF4a_TRANS: Attagene TRANS-FACTORIAL HepG2 Assay for human Hepatocyte Nuclear Factor 4 alpha (HNF4a) (AID 2282982; active means hit-call score of the fitted dose curve at least 0.9, where 1 is the maximum); conditions: HepG2 HNF4a transactivation reporter, mRNA readout
In short: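 Using HepG2 liver cells transfected with GAL4-UAS reporter units, chemical-induced mRNA increases were assessed after 24 hours. Fluorescent RT-PCR fragments were separated by capillary electrophoresis and compared with DMSO negative controls.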

Measured: AC50

Chain of Glucocorticoid receptor (Homo sapiens) (P04150 whole entry, looked up, the tested form may be a part): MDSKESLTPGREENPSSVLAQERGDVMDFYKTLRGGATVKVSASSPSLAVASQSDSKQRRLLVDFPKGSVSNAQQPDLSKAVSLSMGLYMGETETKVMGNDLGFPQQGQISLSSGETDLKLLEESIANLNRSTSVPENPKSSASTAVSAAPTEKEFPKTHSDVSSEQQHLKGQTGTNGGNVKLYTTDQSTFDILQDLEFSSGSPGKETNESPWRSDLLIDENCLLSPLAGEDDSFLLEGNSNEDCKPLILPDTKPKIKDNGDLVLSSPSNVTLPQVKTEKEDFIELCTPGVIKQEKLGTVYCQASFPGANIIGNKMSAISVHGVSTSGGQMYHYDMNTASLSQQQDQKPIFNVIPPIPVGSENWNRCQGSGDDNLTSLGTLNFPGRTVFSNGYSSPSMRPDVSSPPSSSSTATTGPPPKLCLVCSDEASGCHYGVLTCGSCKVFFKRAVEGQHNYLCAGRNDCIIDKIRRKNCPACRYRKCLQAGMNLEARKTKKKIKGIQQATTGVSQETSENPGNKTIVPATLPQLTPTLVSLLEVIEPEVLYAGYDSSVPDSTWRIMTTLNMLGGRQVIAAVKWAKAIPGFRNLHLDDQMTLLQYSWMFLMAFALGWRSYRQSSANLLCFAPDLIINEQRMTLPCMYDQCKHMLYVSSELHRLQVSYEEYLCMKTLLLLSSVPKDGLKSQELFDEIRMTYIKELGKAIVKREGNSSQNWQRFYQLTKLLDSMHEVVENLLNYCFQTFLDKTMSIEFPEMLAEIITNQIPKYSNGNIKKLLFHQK
Chain of Oxysterols receptor LXR-alpha (Homo sapiens) (Q13133 whole entry, looked up, the tested form may be a part): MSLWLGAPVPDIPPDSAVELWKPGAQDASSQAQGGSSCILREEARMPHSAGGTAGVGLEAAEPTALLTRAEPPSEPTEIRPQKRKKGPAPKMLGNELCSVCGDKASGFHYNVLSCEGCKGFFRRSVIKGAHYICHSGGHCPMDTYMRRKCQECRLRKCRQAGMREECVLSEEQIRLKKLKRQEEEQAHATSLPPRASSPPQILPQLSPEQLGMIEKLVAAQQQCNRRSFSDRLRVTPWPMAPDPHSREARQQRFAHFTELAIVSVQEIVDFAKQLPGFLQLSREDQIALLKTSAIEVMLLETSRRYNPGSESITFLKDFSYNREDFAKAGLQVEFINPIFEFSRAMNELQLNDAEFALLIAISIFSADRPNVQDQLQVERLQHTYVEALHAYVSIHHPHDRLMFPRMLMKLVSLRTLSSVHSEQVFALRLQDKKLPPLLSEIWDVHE
Chain of Nuclear receptor subfamily 4 group A member 2 (Homo sapiens) (P43354 whole entry, looked up, the tested form may be a part): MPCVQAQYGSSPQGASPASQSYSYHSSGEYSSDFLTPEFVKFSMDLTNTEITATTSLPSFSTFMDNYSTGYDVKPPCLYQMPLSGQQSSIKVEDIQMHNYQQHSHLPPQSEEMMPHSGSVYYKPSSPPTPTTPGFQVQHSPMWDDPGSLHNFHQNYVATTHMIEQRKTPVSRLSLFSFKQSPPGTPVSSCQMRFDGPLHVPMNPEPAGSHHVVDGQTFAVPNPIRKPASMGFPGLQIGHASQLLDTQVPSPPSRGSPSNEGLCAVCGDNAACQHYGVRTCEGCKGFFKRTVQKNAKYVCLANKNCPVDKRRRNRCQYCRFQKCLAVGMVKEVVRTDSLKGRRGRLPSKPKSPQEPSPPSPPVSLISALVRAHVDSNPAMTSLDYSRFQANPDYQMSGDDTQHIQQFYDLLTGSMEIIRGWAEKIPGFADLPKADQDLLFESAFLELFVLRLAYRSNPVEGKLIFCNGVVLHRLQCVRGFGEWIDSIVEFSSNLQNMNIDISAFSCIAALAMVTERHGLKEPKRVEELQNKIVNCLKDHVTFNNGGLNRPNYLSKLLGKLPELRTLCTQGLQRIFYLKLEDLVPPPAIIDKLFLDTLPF
Chain of Myc proto-oncogene protein (Homo sapiens) (P01106 whole entry, looked up): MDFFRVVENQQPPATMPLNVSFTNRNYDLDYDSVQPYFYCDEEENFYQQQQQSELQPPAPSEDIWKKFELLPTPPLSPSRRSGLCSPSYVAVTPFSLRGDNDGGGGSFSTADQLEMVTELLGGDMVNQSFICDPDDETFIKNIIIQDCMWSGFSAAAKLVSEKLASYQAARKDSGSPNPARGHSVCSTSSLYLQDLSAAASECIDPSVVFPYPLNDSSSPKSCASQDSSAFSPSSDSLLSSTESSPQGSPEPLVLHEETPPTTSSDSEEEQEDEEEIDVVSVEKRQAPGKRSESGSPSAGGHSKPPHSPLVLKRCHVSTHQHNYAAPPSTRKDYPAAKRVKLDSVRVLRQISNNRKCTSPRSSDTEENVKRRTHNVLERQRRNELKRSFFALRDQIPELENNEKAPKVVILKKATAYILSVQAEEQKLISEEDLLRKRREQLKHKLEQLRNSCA
Chain of Bile acid receptor (Homo sapiens) (Q96RI1 whole entry, looked up, the tested form may be a part): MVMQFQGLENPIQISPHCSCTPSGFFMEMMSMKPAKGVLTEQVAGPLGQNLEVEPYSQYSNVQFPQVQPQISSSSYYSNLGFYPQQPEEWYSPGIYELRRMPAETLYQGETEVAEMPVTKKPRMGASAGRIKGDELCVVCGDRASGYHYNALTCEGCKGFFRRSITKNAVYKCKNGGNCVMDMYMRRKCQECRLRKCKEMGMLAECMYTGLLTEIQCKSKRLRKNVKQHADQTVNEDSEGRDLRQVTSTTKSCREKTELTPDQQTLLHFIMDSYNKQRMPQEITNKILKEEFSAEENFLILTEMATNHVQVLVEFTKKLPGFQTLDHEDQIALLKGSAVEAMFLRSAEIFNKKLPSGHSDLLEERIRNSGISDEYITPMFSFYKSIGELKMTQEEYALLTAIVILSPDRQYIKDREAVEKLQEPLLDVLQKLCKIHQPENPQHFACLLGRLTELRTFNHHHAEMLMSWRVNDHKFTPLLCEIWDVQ
Chain of Nuclear respiratory factor 1 (Homo sapiens) (Q16656 whole entry, looked up): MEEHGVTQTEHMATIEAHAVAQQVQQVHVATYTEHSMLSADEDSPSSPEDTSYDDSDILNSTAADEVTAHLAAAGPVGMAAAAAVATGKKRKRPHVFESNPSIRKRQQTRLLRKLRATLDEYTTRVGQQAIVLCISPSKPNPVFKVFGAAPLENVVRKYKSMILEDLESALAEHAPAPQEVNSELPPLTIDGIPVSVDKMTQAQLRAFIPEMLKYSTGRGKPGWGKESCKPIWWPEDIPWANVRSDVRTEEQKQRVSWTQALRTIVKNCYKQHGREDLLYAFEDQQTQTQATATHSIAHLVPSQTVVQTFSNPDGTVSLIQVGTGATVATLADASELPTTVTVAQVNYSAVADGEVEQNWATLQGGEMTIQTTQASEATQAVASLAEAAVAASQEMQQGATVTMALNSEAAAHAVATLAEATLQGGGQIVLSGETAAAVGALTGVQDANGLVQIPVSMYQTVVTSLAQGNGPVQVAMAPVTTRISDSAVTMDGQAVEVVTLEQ
Chain of Transcriptional activator Myb (Homo sapiens) (P10242 whole entry, looked up): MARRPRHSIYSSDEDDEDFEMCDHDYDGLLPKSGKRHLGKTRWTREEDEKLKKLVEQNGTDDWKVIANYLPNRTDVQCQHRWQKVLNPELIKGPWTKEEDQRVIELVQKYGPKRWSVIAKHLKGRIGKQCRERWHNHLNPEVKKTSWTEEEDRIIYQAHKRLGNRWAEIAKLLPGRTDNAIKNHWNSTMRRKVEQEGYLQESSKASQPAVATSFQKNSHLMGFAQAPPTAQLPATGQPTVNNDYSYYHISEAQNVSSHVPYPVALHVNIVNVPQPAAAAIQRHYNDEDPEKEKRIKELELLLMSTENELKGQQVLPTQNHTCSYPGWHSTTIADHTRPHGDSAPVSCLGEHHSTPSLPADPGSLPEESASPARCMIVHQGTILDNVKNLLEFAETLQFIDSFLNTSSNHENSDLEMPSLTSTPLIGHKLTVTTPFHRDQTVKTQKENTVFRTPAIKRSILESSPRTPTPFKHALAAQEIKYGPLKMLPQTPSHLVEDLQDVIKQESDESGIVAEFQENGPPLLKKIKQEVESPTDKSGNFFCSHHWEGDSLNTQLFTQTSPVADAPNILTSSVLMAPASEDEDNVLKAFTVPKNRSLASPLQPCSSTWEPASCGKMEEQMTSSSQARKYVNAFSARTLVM
Chain of Cellular tumor antigen p53 (Homo sapiens) (P04637 whole entry, looked up, the tested form may be a part): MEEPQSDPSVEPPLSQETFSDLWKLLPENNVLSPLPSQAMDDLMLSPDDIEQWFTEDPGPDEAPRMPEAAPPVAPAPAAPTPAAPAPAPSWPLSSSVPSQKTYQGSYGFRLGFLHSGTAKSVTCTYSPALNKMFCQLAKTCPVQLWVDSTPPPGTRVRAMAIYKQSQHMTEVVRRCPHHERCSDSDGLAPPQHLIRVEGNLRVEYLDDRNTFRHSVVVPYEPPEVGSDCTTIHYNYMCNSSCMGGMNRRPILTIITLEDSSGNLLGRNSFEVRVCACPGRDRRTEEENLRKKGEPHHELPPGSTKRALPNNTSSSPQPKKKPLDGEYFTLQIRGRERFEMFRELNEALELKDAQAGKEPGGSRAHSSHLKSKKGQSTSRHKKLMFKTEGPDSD
Chain of Hepatocyte nuclear factor 4-alpha (Homo sapiens) (P41235 whole entry, looked up, the tested form may be a part): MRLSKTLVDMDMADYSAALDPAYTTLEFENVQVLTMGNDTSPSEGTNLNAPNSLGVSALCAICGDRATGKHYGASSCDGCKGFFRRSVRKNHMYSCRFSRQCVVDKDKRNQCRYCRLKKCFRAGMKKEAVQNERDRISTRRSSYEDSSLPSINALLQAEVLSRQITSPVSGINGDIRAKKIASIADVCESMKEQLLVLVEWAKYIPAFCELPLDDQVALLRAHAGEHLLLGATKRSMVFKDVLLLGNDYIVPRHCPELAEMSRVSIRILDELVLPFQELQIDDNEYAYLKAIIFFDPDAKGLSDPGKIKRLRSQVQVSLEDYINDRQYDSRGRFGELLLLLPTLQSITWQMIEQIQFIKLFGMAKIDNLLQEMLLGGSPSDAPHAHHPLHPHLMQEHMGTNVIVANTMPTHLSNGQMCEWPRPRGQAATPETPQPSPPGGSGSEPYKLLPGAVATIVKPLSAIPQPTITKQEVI

CCCCCCOC(=O)C(C)CC (configuration not stated)
not listed: [11] | [12] | [13] | [14] | [15] | [16]
inactive: all other assays above

CC(C)c1ccc2c(c1)CC[C@H]1[C@](C)(CN)CCC[C@]21C
active: [12] 5.45 µM | [14] 5.84 µM | [9] 5.89 µM
not listed: [4] | [10] | [16]
inactive: all other assays above

O=[N+]([O-])C1(Br)COCOC1
active: [14] 51.7 µM | [10] 53.8 µM
not listed: [9] | [16]
inactive: all other assays above

C=C(C)C(=O)OCCO
not listed: [2] | [6] | [10] | [14]
inactive: all other assays above

O=S(=O)(O)c1ccccc1C=Cc1ccc(-c2ccc(C=Cc3ccccc3S(=O)(=O)O)cc2)cc1
not listed: [9] | [11] | [12] | [16]
inactive: all other assays above

O=C1Nc2ccccc2C1(c1ccc(O)cc1)c1ccc(O)cc1
active: [2] 10.5 µM | [15] 178 µM | [9] 22.4 µM
not listed: [3] | [10] | [13] | [14] | [16]
inactive: all other assays above

CC(=O)[C@@]1(O)CC[C@H]2[C@@H]3C[C@H](C)C4=CC(=O)C=C[C@]4(C)[C@@]3(F)[C@@H](O)C[C@@]21C
active: [1] 0.221 µM
not listed: [4] | [10] | [12] | [13] | [14] | [16]
inactive: all other assays above

O=c1cc(-c2ccccc2)oc2ccccc12
active: [14] 82.3 µM | [15] 4.03 µM | [9] 52.4 µM
not listed: [2] | [4] | [10]
inactive: all other assays above

CCCCCCCC/C=C\CCCCCCCC(=O)O
active: [15] 100 µM
not listed: [9] | [14] | [16]
inactive: all other assays above

O=C(c1ccccc1)c1ccc(O)c(O)c1O
active: [15] 61.6 µM
not listed: [2] | [14]
inactive: all other assays above
